The record followed here is PubChem BioAssay AID894 (National Center for Advancing Translational Sciences (NCATS), 2007).

Where “and” joins values, the source holds several entries; their conditions need not be identical. Equal values may be shown once. About 6,500 (4.3%) of roughly 150,000 compounds were called active. About 12% were inconclusive and are not listed. This excerpt belongs to a sample that is enriched for actives. The source holds several records for some structures; these can differ, active in one and inactive in another. A number with no mark means an inactive call. Calls come from the whole dose curve; as a rule, active = well fitted inhibition curve with a large enough effect (not every such curve was filed as active); inconclusive = small, poorly fitted or top-dose-only effect, or another doubt; inactive = no such curve, though single readings can be large or run the other way.
% is set by controls: 0 for no effect and ±100 for the full control effect; potency is the fitted concentration of half-maximal effect.

15-hydroxyprostaglandin dehydrogenase [NAD(+)] (Homo sapiens), sequence (P15428 whole entry, looked up): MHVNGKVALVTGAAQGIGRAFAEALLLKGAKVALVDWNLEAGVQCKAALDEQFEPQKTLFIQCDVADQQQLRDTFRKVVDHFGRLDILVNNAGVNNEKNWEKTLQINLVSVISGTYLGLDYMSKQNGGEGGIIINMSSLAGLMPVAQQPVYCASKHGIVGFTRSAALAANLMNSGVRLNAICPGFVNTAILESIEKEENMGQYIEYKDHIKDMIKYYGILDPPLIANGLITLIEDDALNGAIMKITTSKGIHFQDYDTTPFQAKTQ

The assay concerns the target 15-hydroxyprostaglandin dehydrogenase [NAD(+)] (Homo sapiens) (UniProt P15428). The assay can be described thus: qHTS Assay for Inhibitors of HPGD (15-Hydroxyprostaglandin Dehydrogenase). Conditions: purified HPGD, NADH fluorescence kinetic, PGE2 substrate; activity change, negative = inhibition: stronger effect = lower value. The essentials:
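NADH formation kinetics: reaction with 30 uM PGE2 and 1 mM NAD+ (final), 20 nM enzyme, Tris-HCl pH 8 with Tween 20, after 15 min compound preincubation at room temperature. Fluorescence change, last versus first of five reads.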
Take `COc1cc(CCC(=O)OCC(=O)Nc2cccc(S(N)(=O)=O)c2)cc(OC)c1OC`: the activity change, negative = inhibition was -6.23%.
On the same count and under the same terms, the same measure for `Nc1c(C(=O)NCc2ccccc2)sc2nc3c(cc12)C(=O)CCC3`: -24.2%; for `CCCCN1C(=O)c2ccc(C(=O)Nc3ccc(S(=O)(=O)N(C)C)cc3)cc2C1=O`: -11.6%.
On to `CCOC(=O)C1Sc2[nH]c(=O)sc2C(c2ccc(Cl)cc2)C1C(=O)OCC` (centres undefined), for which the Potency is 3.98 µM (active).
With `Cc1cccc(N2C(=O)SC(SC(=Nc3ccccc3)Nc3ccccc3)C2=O)c1` (centres undefined), the Potency was 14.1 µM (active).
In the case of `CC1CCCN(C(=O)c2ccc3c(c2)C(=O)N(CCC2=CCCCC2)C3=O)C1` (centres undefined), the Potency is 0.891 µM (active).
`Cn1cccc1C(=O)Nc1nccs1`: the Potency is 31.6 µM (active).
For `CCn1c(Cc2cccs2)nnc1SCC(=O)c1ccc(C)cc1`, the Potency was 15.8 µM (active).
Turning to `CC1CN(C(=O)c2ccc3c(c2)OCO3)OC(c2ccccc2)O1` (centres undefined), the activity change, negative = inhibition was -4.25%.
As for `CCCNC(=O)c1ccc(Cl)c(Cl)c1`, the activity change, negative = inhibition was -21.6%.
On the same count and under the same terms, the same measure for `Cn1c(CNC(=O)c2ccccc2F)nnc1SCc1ccc(F)cc1`: -8.88%.
`COc1ccc(NS(=O)(=O)c2ccc(NC(=O)C(C)(C(F)(F)F)C(F)(F)F)cc2)nn1`: the activity change, negative = inhibition is -19.1%.
With `CCn1c(COc2ccc(OC)cc2)nnc1SCC(=O)Nc1cc(OC)ccc1OC`, the activity change, negative = inhibition is 1.56%.
Same read-out and setting: the same measure for `CNC(=S)NNC(=O)c1sccc1OCc1ccccc1`: 1.03%.
The same measure, in the same setting: the same measure for `COC(C(=O)Nc1ccc(C(C)=O)cc1)c1ccccc1` (centres undefined): -9.31%; for `O=C(OCC(=O)c1c[nH]c2ccccc12)c1cccc(O)c1`: -8.39%.
Consider `CCOC(=O)c1c(C)[nH]c(=S)c(C#N)c1-c1ccccc1`, for which the activity change, negative = inhibition is -27.3%.
On the same count and under the same terms, the same measure for `Cc1c(NC(=O)c2cccnc2)c(=O)n(-c2ccccc2)n1C`: 4.69% and -0.99%.
As to `O=C(NCc1ccco1)c1ccc(Cn2c(=O)c3sccc3n(Cc3ccc(F)cc3)c2=O)cc1`, the activity change, negative = inhibition was -17.7%.
With `N#Cc1ccsc1NC(=O)CN1CCCCC1`, the activity change, negative = inhibition is -11.5%.
Take `Cc1cc(-c2n[nH]c(=S)n2/N=C/C(Br)=C/c2ccccc2)n[nH]1`: the Potency is 3.98 µM (active).
Consider `CCCc1cc(=O)[nH]c(SCC(=O)N2CCN(S(=O)(=O)c3ccc(C)cc3C)CC2)n1`, for which the activity change, negative = inhibition is -0.796%.
With `Cc1cc(NC(=O)COC(=O)COc2ccc(Cl)cc2C)c([N+](=O)[O-])cc1C`, the activity change, negative = inhibition was -9.4%.
As for `O=C(CC(=O)N/N=C\c1cccc(Cl)c1Cl)NCc1ccccc1`, the activity change, negative = inhibition was -9.68%.
The same measure, in the same setting: in the case of `C=CCOC(=O)NC(c1ccc(F)c(F)c1)C(C(=O)COC)C(=O)OC` (centres undefined) it was -10.1% and -9.32%; in that of `CCOc1cc(/C=N/O)ccc1OCc1ccccc1F`, -1.63%.
Consider `CC1(C)CC(=O)C(N=Nc2ccc(S(=O)(=O)N3CCCCCC3)cc2)=C(O)C1`, for which the Potency is 25.1 µM (active).
In the case of `CC(Cc1ccccc1)C(=O)N(C)Cc1ccccc1` (centres undefined), the Potency is 5.01 µM (active) and the activity change, negative = inhibition was -12.5%.
Turning to `Cc1ccc(CN2CCN(/N=C/c3cccnc3)CC2)c(C)c1`, the activity change, negative = inhibition was -0.74%.
For `NS(=O)(=O)c1ccc(CCNC(=O)Nc2ccc(Cl)cc2)cc1`, the activity change, negative = inhibition is -8.27%.
Still for that read-out and setting: in the case of `Cc1ccc2[nH]c(C(=O)O)c(NC(=O)c3ccccc3[N+](=O)[O-])c2c1` it was -8.36%; in that of `COc1ccc([N+](=O)[O-])cc1NC(=O)C(C)OC(=O)C1c2ccccc2Oc2ccccc21` (centres undefined), -5.7%.
Turning to `Cc1nnc(OCC(=O)NCCC2=CCCCC2)c2ccccc12`, the activity change, negative = inhibition was -17.6%.
Consider `CC1CCCN(CCOCCOc2ccccc2-c2ccccc2)C1` (centres undefined), for which the activity change, negative = inhibition is -3.59%.
The same measure, in the same setting: in the case of `Cc1ccsc1/C=N/n1c(=S)[nH]nc(C)c1=O` it was -6.69%.
`COC(=O)Cc1ccc(N(Cc2ccccc2F)S(=O)(=O)c2ccc(Br)cc2)cc1`: the activity change, negative = inhibition is -19.6%.
For the compound `O=C(O)c1c(Br)c(Br)c(Br)c(Br)c1C1c2ccc(O)cc2Oc2cc(O)ccc21`, the Potency is 2.51 µM (active).
Consider `Cc1cccc(C(=O)N2CCCN(C(=O)c3cccc(C)c3)CC2)c1`, for which the activity change, negative = inhibition was 4.89%.
As for `CC(C)(C)c1ccc(C(=O)NCCC(=O)NCc2ccco2)cc1`, the activity change, negative = inhibition is -15.3%.
Turning to `CC(C)Cc1cc(C(=O)NCCc2ccccc2)no1`, the activity change, negative = inhibition was -20.6%.
As to `COC(=O)Cc1ccc(NC(=S)NCc2ccccc2)cc1`, the Potency is 20 µM (active).
For `CCC(C)(C)C1CCC(=NNC(=O)c2ccc(Br)o2)CC1` (centres undefined), the activity change, negative = inhibition is -9.21%.
Consider `CCOC(=O)N1CCN(C(=O)CSc2ccc(Cl)cc2)CC1`, for which the activity change, negative = inhibition is -15.4%.
Still for that read-out and setting: the same measure for `COc1ccccc1OCCC(=O)OCC(=O)NCc1ccccc1`: -9.44%; for `COc1ccc(-c2nc3c(c4c2C[C@H](c2ccccc2)OC4)CN(S(=O)(=O)c2c(C)noc2C)CC3)c(C)c1`: -1.95%.
As to `COc1ccc(N2C(=O)CNC2=S)cc1`, the activity change, negative = inhibition was -14.3%.
Turning to `Cc1nc2nc(SCC(=O)NCc3ccco3)nn2c(C)c1Cc1ccccc1`, the Potency is 22.4 µM (active).
For the compound `CC(=O)NC1C(OCc2ccccc2)OC(COC(C)=O)C(OC(C)=O)C1OC(C)=O` (centres undefined), the activity change, negative = inhibition was -0.385%.
The same measure, in the same setting: the same measure for `Cc1cc(C)nc(NC(=O)c2cccc([N+](=O)[O-])c2)c1`: -3.35%; for `c1ccc(COc2nsnc2N2CCOCC2)cc1`: -17.1%.
On the same count and under the same terms, in the case of `CC(CCO)Nc1nc2c([nH]1)c(=O)n(C)c(=O)n2C` (centres undefined) it was -11.6%.
Take `Cc1cc(-c2ccc(/C=N/n3cnnc3)o2)c([N+](=O)[O-])cc1C`: the Potency was 10 µM (active).
For `COc1ccc(Nc2ncnc3ccc(OC)cc23)cc1`, the activity change, negative = inhibition was -4.83%.
On the same count and under the same terms, in the case of `CCOC(=O)c1c(NC(=O)c2ccc(N3CCOCC3)c([N+](=O)[O-])c2)sc(C)c1C` it was -7.82%; in that of `CSc1ccc(CCNC(=O)C2CCN(c3nnc(-n4cccc4)s3)CC2)cc1`, 2.14%.
For the compound `C=C(C)c1cccc(C(C)(C)NC(=O)NC2CCCC2)c1`, the activity change, negative = inhibition is -3.62%.
Still for that read-out and setting: in the case of `CCOC(=O)c1nnn(-c2nonc2-n2cccc2)c1CN1CCOCC1` it was -13.3%; in that of `Cc1ccc(SCC(=O)Nc2ncc(C)s2)cc1`, -20.4%.
